High-throughput results from PubChem.
Sampled rows, rich in hits. Any-hit rate of the full collection: about 1.7%.
FGF22 binding: FGF22 (human) thermal shift binding. hit rate 1.5% among 340,000. AID 651658. activity (Tm shift, normalised), % at 9.99 µM. recombinant FGF22 thermal shift, SYPRO orange fluorescence; percent of sucrose octasulfate shift, DMSO zero. Q9HCT0;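 active = mean Tm shift, scaled 0 neutral to 100 positive control, at about 1.3% or above, every replicate too, limit read from the data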
Target sequence (Q9HCT0 whole entry, looked up): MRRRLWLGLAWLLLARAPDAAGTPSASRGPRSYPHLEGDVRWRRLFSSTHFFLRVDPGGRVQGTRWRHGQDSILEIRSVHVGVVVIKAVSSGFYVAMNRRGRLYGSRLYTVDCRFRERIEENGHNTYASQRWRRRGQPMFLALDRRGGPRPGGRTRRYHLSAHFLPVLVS
Vif inh: inhibitors of HIV Vif. HEK293T cells, Vif self-association by quenched fluorescence, imaging, 24 h. inhibition, % at 7.49 µM. hit rate 0.35% among 340,000. AID 602346; in the data active = inhibition above about 50%, passing the limit was not always enough
F508del corr: CFTR F508del correction in bronchial cells. CFBE cells, YFP halide quenching; stimulated with forskolin plus potentiator P3; % fluorescence drop versus neutral controls. activity (quench increase), % at 7.58 µM. hit rate 0.36% among 350,000. AID 720511;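 active = mean added fluorescence quench of at least 8% versus neutral control, with both replicates also reaching 8%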;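 note: cells transiently co-express mutant CFTR-F508del with the halide-sensitive YFP; corrector assay measuring rescue of mutant channel to the surface after 24 h compound exposure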
An asterisk follows results filed as active; ? = inconclusive; · = not tested or not shown; + = active, no number.

SMILES	FGF22 binding	Vif inh	F508del corr
COc1ccccc1-c1ccc2c(c1)[C@H]1[C@H](CCN1S(=O)(=O)c1cccc(C)c1)[C@@H](CO)N2	1	·	2
COc1ccc(C2(CNS(=O)(=O)c3ccc(C)cc3)CCOCC2)cc1	0	·	-1
OC[C@@H]1CN(Cc2ccc(-c3ccccc3)cc2)C[C@H](n2cnc3c(Nc4ccccc4)ncnc32)O1	0	-18	-4
Oc1ccc(N=Cc2ccc(O)c(O)c2)cc1	·	11	·
CCCCOc1ccc(C(=O)N/C(=C/c2cccc([N+](=O)[O-])c2)C(=O)O)cc1	52*	1	-1
COc1ccccc1/C=C/CN1CCN(Cc2ccc(C)o2)C(CCO)C1 (configuration not stated)	·	-1	·
CC(C)C(=O)N=C1SC2CS(=O)(=O)CC2N1Cc1ccccc1 (configuration not stated)	43*	55*	-4
CCN(CC(=O)Nc1c(F)cccc1F)C(=O)C1CC1	0	2	8.4*
CCOc1ccc(S(=O)(=O)N2CCCCC2)cc1NC(=O)c1ccccc1	0	-2	12*
COc1ccc(-c2cc(=O)c3c(O)c(OC)c(O)cc3o2)cc1	0	-5	1
CC1=CC(C)C2(CO)COC(c3ccc(O)cc3)C1C2C (configuration not stated)	43*	11	1
Cc1ccc(C)c(-n2cc(CNCCc3cnccn3)c(-c3ccccc3)n2)c1	0	1	-2
CN1CCN(C2CCN(Cc3ccc(O)c4ncccc34)CC2)CC1	44*	-2	-3
COc1ccc(S(=O)(=O)Nc2ccc3c(c2)C(=O)N([C@@H](C)CO)C[C@H](C)[C@H](CN(C)C(=O)c2ccccc2)OCCCC[C@@H](C)O3)cc1	-1	·	-1
O=C(N[C@@H]1C=C[C@H](CC(=O)N2CCc3ccccc3C2)O[C@H]1CO)C1CC1	0	·	0
CCOc1ccc(OC(=O)C(CCS(C)(=O)=O)N2C(=O)c3ccccc3C2=O)cc1 (configuration not stated)	·	5	·
N#C[C@H]1[C@H](c2ccc(C#CC3CCCCC3)cc2)[C@H](CO)N1C(=O)Cc1ccccn1	0	·	0
CCCNC(=O)C[C@@H]1CC[C@H]2[C@@H](COc3ccc(NC(=O)Cc4cccs4)cc3C(=O)N2C)O1	0	·	0
C[C@H]1CN([C@@H](C)CO)C(=O)c2cc(-c3ccncc3)cnc2O[C@H]1CN(C)C(=O)c1ccncc1	0	·	-2
COc1ccc(S(=O)(=O)Nc2ccc3c(c2)C(=O)N([C@@H](C)CO)C[C@@H](C)[C@@H](CN(C)C(=O)Nc2ccccc2)OCCCC[C@@H](C)O3)cc1	0	·	5
O=C(NCCc1ccc(F)cc1)c1cc([N+](=O)[O-])ccc1N1CCOCC1	-1	15	2
O=[N+]([O-])c1cc(Cl)c(O)c2ncccc12	·	11	-9
O=C(Nc1ccc2ccccc2n1)c1ccccc1Cl	0	-6	0
CN(CC(=O)Nc1ccc(Cl)c(C(F)(F)F)c1)CC(=O)NC1CCCCC1	·	-8	·
COc1ccc(NC(=O)N(Cc2cc3ccc(OC)cc3[nH]c2=O)CC2CCCO2)cc1 (configuration not stated)	0	8	2
SMILES	FGF22 binding	Vif inh	F508del corr
CCCN1C(=O)S/C(=C/c2ccc(N3CCOCC3)o2)C1=O	0	?	-2
Cc1ccc(/C=C/C(=O)O)cc1S(=O)(=O)NC1CCS(=O)(=O)C1 (configuration not stated)	43*	7	1
CCc1cccc(NC(=O)COC(=O)c2cc([N+](=O)[O-])ccc2N2CCOCC2)c1	0	-9	9.1*
COc1ccc(-c2nc(CN3CCN(c4ncnc5ccccc45)CC3)c(C)o2)c(OC)c1	44*	-5	1
C[C@H](CO)N1C[C@H](C)[C@@H](CN(C)S(=O)(=O)c2ccccc2F)Oc2ncc(C#Cc3ccccc3)cc2C1=O	-1	·	-1
COc1cc(O)c(CC=C(C)C)c(O)c1C(=O)CCc1ccc(O)cc1	1	-10	3
Cc1[nH]n(-c2nc(-c3ccc(Cl)cc3)cs2)c(=O)c1N=Nc1ccc(O)cc1	43*	3	6
S=C(Nc1ccccc1)Nc1ccccn1	0	5	-1
C[C@H]1CCCCO[C@H](CN(C)C(=O)C2CCCCC2)[C@@H](C)CN([C@@H](C)CO)C(=O)c2cc(N(C)C)ccc2O1	·	·	2
Cc1cc(=O)oc2cc(OC(C)C(=O)NCC3CCC(C(=O)O)CC3)ccc12 (configuration not stated)	0	-2	0
CCCNC(=O)C[C@H]1C[C@H]2c3cc(NC(=O)C4CCOCC4)ccc3O[C@H]2[C@@H](CO)O1	0	·	2
CCCCC1(C2CCCC2)NC(=O)NC1=O (configuration not stated)	0	-6	12*
Clc1ccc(-c2cnn3c(-c4ccncc4)ccnc23)cc1	44*	9	0
CCCNC(=O)CCCCn1c(=S)[nH]c2c([nH]c3ccc(OC)cc32)c1=O	43*	-26	1
COc1ccccc1NC(=O)c1ccc(NC(=O)CN(C)Cc2ccccc2F)cc1	43*	-2	-1
O=C(NCC1CC1)[C@H]1[C@H](CO)[C@H]2Cn3c(ccc(C4=CCCC4)c3=O)[C@@H]1N2CCC(F)(F)F	0	·	·
Cc1ccc2c(c1)c1c3n2CCN(C(=O)C2CC2)C3CCC1 (configuration not stated)	-1	·	5
O=C(NCC(F)(F)F)[C@@H]1[C@@H](CO)[C@@H]2Cn3c(ccc(-c4cccnc4)c3=O)[C@@H]2N1Cc1ccncc1	0	·	-1
CCOc1ccc(NC(=O)CN(C)C(=O)c2cc(S(=O)(=O)N3CCCCC3)ccc2C)cc1OCC	0	-3	0
CC1CCN(c2cc(C#N)c(C#N)cc2[N+](=O)[O-])CC1	·	90*	·
C[C@@H]1CN([C@@H](C)CO)C(=O)Cc2cc(NC(=O)NC3CCCCC3)ccc2O[C@H]1CN(C)C(=O)NC1CCCCC1	0	·	-3
COC(=O)c1ccc2c(=O)n(Cc3ccco3)c(SCC(=O)Nc3ccccc3Cl)nc2c1	·	1	·
CC(C)NC(=O)N[C@@H]1CC[C@H](CC(=O)O)O[C@H]1CO	1	·	-3
Cc1cccc(C)c1NC(=O)C1(NC(=O)C2CCC(=O)N2)CCCCC1 (configuration not stated)	·	-7	·
O=C(/C=C/c1ccccc1Cl)N1CCOCC1	0	5	0
O=C(c1ccccc1F)N1CC(=O)N2[C@H](C1)[C@@H](c1ccc(-c3ccc(F)cc3)cc1)[C@@H]2CO	1	·	5
C[C@H]1CN([C@@H](C)CO)S(=O)(=O)c2ccc(/C=C/c3ccccc3)cc2O[C@@H]1CN(C)C(=O)c1ccc2c(c1)OCO2	1.9*	·	-4
COc1ccc(C(=O)Nc2ccc(C(=O)NCCc3ccccc3)cc2)cc1	44*	-17	-5
